Compound activity: PubChem, National Center for Advancing Translational Sciences (NCATS)
Shown are actives, neighbours in structure and some others; about 10% of the full set was active somewhere.
GPT2 inh: blocks human glutamate pyruvate transaminase 2; Recombinant GPT2, coupled pyruvate oxidase/HRP Amplex Red fluorescence; Potency, µM (highest dose often 57.7 µM), for inactives: at the highest dose activity change, negative = inhibition, usual class: inhibitors; actives 0.25% (n = 100,000); further: nearly all actives have a fitted effect of over 60% in size
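Fluorescence of coupled pyruvate oxidase/HRP/Amplex Red system (50uM Amplex, 30 min, dark) reports pyruvate formed by GPT2. Enzyme reaction: 10ng/uL GPT2, 2mM L-alanine, 250uM a-KG, 30 min room temperature, pH 7.5; 50uM AOA control.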
HEK293 tox: cytotoxic compounds in HEK 293 cells; AID 1345083; Potency, µM (highest dose often 115 µM), for the others: at the top dose activity change, negative = cytotoxicity, actives largely listed as inhibitors; HEK 293 viability, ATP luminescence (CellTiter-Glo), 48-72 h; actives 6.6% (n = 94,000); further: nearly all actives have a fitted effect of over 60% in size
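Read-out: CellTiter-Glo ATP luminescence. Cells: HEK 293, 250 cells/well. Exposure: 48 or 72 hr, 37 degree Celsius.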
NIH3T3 tox: kills NIH 3T3 cells; Potency, µM (top dose mostly 96.7 µM), without a hit: at the highest dose activity change, negative = cytotoxicity, hits mostly inhibitors; actives 4.3% (n = 94,000); AID 1345082; NIH 3T3 viability, CellTiter-Glo ATP luminescence, 48-72 h; further: nearly all actives have a fitted effect of over 55% in size
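First NIH 3T3 cells are plated at 400 cells/well; next compound is pinned in; then plates incubate 48 or 72 hr at 37 °C; finally CellTiter-Glo is added and luminescence read after 10 min.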
Luciferase inh: Photinus pyralis luciferase inhibition; P08659; purified P. pyralis luciferase, luminescence, biochemical; Potency, µM (doses to about 115 µM), most hits filed as inhibitors; actives 2.5% (n = 76,000); AID 1347043; further: nearly all actives have a fitted effect of over 65% in size
Target sequence (P08659 whole entry, looked up): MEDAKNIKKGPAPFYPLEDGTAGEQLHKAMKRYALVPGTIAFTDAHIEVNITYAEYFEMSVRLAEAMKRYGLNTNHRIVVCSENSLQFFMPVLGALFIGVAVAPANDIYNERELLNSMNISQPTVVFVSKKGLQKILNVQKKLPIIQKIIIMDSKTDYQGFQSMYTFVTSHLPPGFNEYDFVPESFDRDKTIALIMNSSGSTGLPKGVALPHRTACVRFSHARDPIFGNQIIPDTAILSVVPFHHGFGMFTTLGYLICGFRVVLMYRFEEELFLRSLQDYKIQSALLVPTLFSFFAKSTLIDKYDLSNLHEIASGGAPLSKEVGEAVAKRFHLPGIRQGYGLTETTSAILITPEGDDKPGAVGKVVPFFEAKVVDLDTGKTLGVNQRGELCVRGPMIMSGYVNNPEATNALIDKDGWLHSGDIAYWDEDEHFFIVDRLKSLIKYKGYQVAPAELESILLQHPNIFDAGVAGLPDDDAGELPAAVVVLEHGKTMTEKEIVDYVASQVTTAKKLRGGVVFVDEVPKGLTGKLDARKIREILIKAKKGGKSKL
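Luminescence read by CCD imaging after purified firefly luciferase (10nM final) was added to substrate buffer holding 10uM D-luciferin and 10uM ATP, pH 7.5, pre-dosed with compound.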
hNpr1 antagonist: human Npr1 receptor antagonism; actives 1.6% (n = 76,000); AID 1347048; Potency, µM (highest dose often 46.3 µM), for the others: at the highest dose activity change, negative = inhibition, hits mostly inhibitors; P16066; HEK293 hNpr1 GloSensor cGMP, ANP-stimulated luminescence; calls by dose curve; further: nearly all actives have a fitted effect of over 60% in size
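Compound pre-incubated 30 min at room temperature on GloSensor-loaded HEK293 cells stably carrying hNpr1 and the pGS-40F cGMP biosensor. Stimulation uses hNppA at 0.1 nM final; luminescence is taken at baseline and 20 min post-agonist.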
An asterisk follows results filed as active; i = inactive; ? = inconclusive; / = no result shown; ! = a repeat was not active; [ ] = dose if it differs, or a comment. Unless noted, the call rests on the fitted dose curve; in most records, active means well fitted curve in the direction sought with a large enough effect; inconclusive means small, poorly fitted or top-dose-only effect, or another doubt; inactive means no such curve, though single readings can be large; an effect the other way counts as inactive or inconclusive. On the % scale 0 is the no-effect control and ±100 the full control effect; potency means the concentration at half of the fitted maximal effect.

SMILES	GPT2 inh	HEK293 tox	NIH3T3 tox	Luciferase inh	hNpr1 antagonist
CCOc1ccc(-c2nc(C3CC(=O)N(Cc4ccccc4OC)C3)no2)cc1 (centres undefined)	i	45µM*	22µM*	i	-13%
C1=C(c2nc(-c3ccncc3)cc3c2ccn3Cc2cccnc2)CCOC1	2%[88.5 µM]	?	22µM*	i	-3%[70.6 µM]
CC(C)c1cc(NCCc2nc(N)cc(=O)[nH]2)n2nccc2n1	i	1%	-13%	i	1%
COc1cccc(-c2ccc(CN3CCCC(NC(=O)C(C)C)C3)cc2)c1 (centres undefined)	4%	40µM*	?	/	/
Cc1nc2ccc(C(=O)N3CCCC(C)(Cc4ccc5c(c4)OCO5)C3)cc2o1 (centres undefined)	2%	?	?	?	0%
COCCN1CCC2(C1)CN(C)c1ccc(C(=O)NCc3ccccc3)cc12 (centres undefined)	3%[88.5 µM]	?	?	20µM*	3%[70.6 µM]
Cn1ccc(C(=O)N2CCC3(CC2)OC(=O)N(Cc2ccccc2)C3(C)c2ccccc2)n1 (centres undefined)	i	-1%	35µM*	i	-2%
O=C1N2CCCC2CN1C1CCN(Cc2ccccc2)CC1 (centres undefined)	1%[88.5 µM]	?	-21%[138 µM]	i	6%[70.6 µM]
Clc1ccc(CN2CCC[C@H]2c2nc(-c3ccc(N4CCOCC4)nc3)no2)cc1	-12%[88.5 µM]	63µM*	?	?	?
CNc1nccc(N2CCC(CC(=O)N(C)CCCc3c(C)nn(C)c3C)CC2)n1	1%	?	?	i	?
COc1ccc(C(=O)N2CCC3(CC2)CC(=O)c2ccccc2O3)cc1	-19%	?	-27%	i	-3%
COc1ccc(F)cc1-c1cccc(C(=O)NCC(=O)N2CCCN(C(C)=O)CC2)c1	/	-6%	-6%	/	/
CCc1ccc(N2CC(c3noc(-c4sccc4C)n3)CC2=O)cc1 (centres undefined)	0%	79µM*	?	i	0%
CCC(C)NC(=O)c1cc(-c2cccc(OC)c2)nc2c1cnn2C (centres undefined)	/	100µM*!	?	/	/
COCc1ccc2c(c1)c(OC(C)(C)C(=O)NC1CCC(O)CC1)nn2Cc1ccccc1 (centres undefined)	i	-31%	40µM*	i	-2%
O=C(Nc1ccccc1)N1CCCC(C(=O)N2CCC(N3CCOCC3=O)CC2)C1 (centres undefined)	i	-3%	-15%	/	/
O=C(Cn1ccn2nc3c(c2c1=O)CCCC3)NCCC1=CCCCC1	-2%	-8%	-7%	i	0%
COc1ccccc1-c1nccc2c(=O)cc(-c3ccccn3)oc12	?	?	?	i	2%[70.6 µM]
COc1cccc(C(=O)Nc2cccc(-c3nnc4n3CCCC4)c2)c1OC	i	-12%	?	i	-15%
COc1ccccc1Nc1ncc2c(n1)CN(C(=O)c1ccc(Oc3ccccc3)cc1)CCN2	-17%	35µM*	?	i	-4%
CN(Cc1ccccc1)C(=O)Cc1ccc(N(Cc2cccc(F)c2)C(=O)c2ccco2)cc1	1%	?	35µM*	i	-20%
CN(C)c1ccc(NC(=O)c2cc(-c3ccccc3C(F)(F)F)nc3c2cnn3C)cc1	/	25µM*	?	/	/
CC(C)N1C[C@H](O)C[C@H]1c1nnc2n1CCN(C(=O)Cc1c[nH]c3ccccc13)CC2	-12%	-29%	-3%	i	-7%
COc1cc(-c2noc(-c3nc(-c4ccccc4F)no3)n2)cc(OC)c1OC	i	9%	i	i	-3%
O=c1cc(CN2CCCC(c3nccn3Cc3ccccc3)C2)[nH]c(=O)[nH]1 (centres undefined)	0%	-19%	?	i	7%
SMILES	GPT2 inh	HEK293 tox	NIH3T3 tox	Luciferase inh	hNpr1 antagonist
CCn1nc(C)c(-c2cc(C(=O)N3CCC(CCOc4ccccc4)C3)no2)c1C (centres undefined)	i	25µM*	?	i	?
CNC(=O)c1cc(C2CC2)nc2c1c(C1CCN(C(=O)c3ccc(Cl)nc3)CC1)nn2C	/	1%	?	/	/
CN(C)c1ccc(-c2nnc([C@H]3CCN(C4CCC4)C3)o2)cc1	5%[88.5 µM]	-11%[172 µM]	3%[138 µM]	71µM*	1%[70.6 µM]
COc1ccc(-n2nc(C)c([C@@H]3C=C[C@@H](NCc4ccc(C(C)C)cc4)C3)c2C)cc1	1%[88.5 µM]	32µM*	32µM*	25µM*	?
COc1ccc2nc(NC(=O)Nc3ccccc3)sc2c1	-12%	/	/	/	/
Cc1ccc(C(=O)N2CCN(C(=O)c3nnn4c3COC(c3ccc(C)cc3)C4)CC2)cc1 (centres undefined)	-3%	?	-14%	i	-25%
CCc1cccc(-n2nnnc2N2CCN(C(=O)Nc3ccc(C)c(F)c3)C(C)C2)c1 (centres undefined)	-9%	?	?	/	/
Cc1c(CN2CCCC(CNC(=O)c3cccc4ccccc34)C2)[nH]c2ccccc12 (centres undefined)	i	18µM*	20µM*	i	-3%
CC1=C[C@@H](CN2CCN(CCO)CC2)[C@H](C(C)C)C[C@H]1Cc1nnc(-c2ccc(N(C)C)cc2)o1	1%	14µM*	20µM*	i	1%
COc1ccccc1CN1CC[C@H](c2nnc(Cc3c[nH]c4ccccc34)o2)C1	2%[88.5 µM]	89µM*	?	i	-1%[70.6 µM]
CC(C)(C)c1ccc(-c2cc(C[C@H]3CNCC[C@H]3CC(=O)NCc3cccs3)no2)cc1	?	18µM*	?	i	-8%
COc1ccc(OCC(=O)N2CCC[C@H]2c2nc(-c3ccc(OC)cc3)no2)cc1	i	?	?	i	-27%
COCCCNC(=O)CCN(CC(C)C)C(=O)c1cc(C)oc1C	i	-28%	-10%	i	-1%
O=C(O)CN1CCCc2nc(-c3ccccc3)ncc2C1=O	i	i	i	i	5%
Cc1ccc(C(=O)N2CCCN(C)c3ccccc32)cc1C	i	?	?	i	1%
CN1CC(=O)N(C2CCNC2)Cc2c(NC3CCN(Cc4ccccc4)CC3)ncnc21 (centres undefined)	2%	-16%	-19%	/	/
CCN1c2cc(C(=O)NCc3ccccc3)ccc2C(=O)N2CCCCCC21 (centres undefined)	i	40µM*	-24%	i	-6%
Cc1nc(CN2Cc3nc(-c4ccc5c(c4)OCO5)ccc3OCC2=O)cs1	-17%[88.5 µM]	?	?	i	0%[70.6 µM]
